# Most compounds without a hit are left out; they make up all but 1.1% or so of the library.
# AmpC detergent: qHTS Inhibitors of AmpC Beta-Lactamase (assay with detergent); 0.041% of 370,000 active; AmpC hydrolysis of nitrocefin, absorbance 480 nm, 0.01% Triton; Potency, µM (top dose mostly 114 µM), inactives show top-dose activity change, negative = inhibition, usual class: inhibitors; AID 485294, 2010;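 note: 0% = no-compound wells and -100% = no-enzyme wells; nearly all actives have a fitted effect of over 25% in size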
# Target sequence (P00811 whole entry, looked up): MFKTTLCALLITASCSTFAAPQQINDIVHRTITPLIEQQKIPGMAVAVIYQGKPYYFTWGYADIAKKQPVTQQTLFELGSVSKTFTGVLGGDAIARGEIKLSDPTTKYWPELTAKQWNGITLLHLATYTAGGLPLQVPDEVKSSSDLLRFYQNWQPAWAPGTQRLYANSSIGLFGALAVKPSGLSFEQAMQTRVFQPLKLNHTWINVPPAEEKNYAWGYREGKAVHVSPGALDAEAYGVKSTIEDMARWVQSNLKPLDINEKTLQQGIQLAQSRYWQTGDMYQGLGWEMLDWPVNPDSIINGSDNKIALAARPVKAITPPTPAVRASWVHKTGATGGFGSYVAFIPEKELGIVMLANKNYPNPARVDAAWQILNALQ
#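 20 mM phosphate pH 7.0 + 0.01% (detergent screen) or 0.0001% Triton X-100; 5.3 nM AmpC reagent; cpd preinc 15 min RT; nitrocefin (800 uM stock) to start; A480 q20 s × 4 min; Activity was normalised to no-enzyme and no-compound control wells.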
# AmpC no deterg: qHTS Inhibitors of AmpC Beta-Lactamase (assay without detergent); P00811; AmpC nitrocefin hydrolysis, absorbance 480 nm, 0.0001% Triton; 0.52% of 330,000 active; Potency, µM (highest dose often 57.1 µM), inactives show at the highest dose activity change, negative = inhibition, most hits filed as inhibitors;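 note: plate controls were no compound for no effect and no enzyme for full effect; nearly all actives have a fitted effect of over 20% in size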
#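 20 mM phosphate pH 7.0 + 0.01% (detergent screen) or 0.0001% Triton X-100; 5.3 nM AmpC reagent; cpd preinc 15 min RT; nitrocefin (800 uM stock) to start; A480 q20 s × 4 min; Activity was normalised to no-enzyme and no-compound control wells.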
# VACV Venus inh: qHTS for Stage-Specific Inhibitors of Vaccinia Orthopoxvirus: Venus Reporter Primary qHTS; Vaccinia virus Venus reporter expression, fluorescence; Potency, µM (series often up to 36.5 µM), inactives show at the highest dose activity change, negative = inhibition, hits mostly inhibitors; 0.46% of 330,000 active; calls by dose curve; tested in A549 cells; note: nearly all actives have a fitted effect of over 30% in size
# VACV mCherry inh: qHTS for Stage-Specific Inhibitors of Vaccinia Orthopoxvirus: mCherry Reporter Primary qHTS. Vaccinia virus mCherry reporter infection, fluorescence. Potency, µM (titrated, usually from 36.5 µM), inactives show at the highest dose activity change, negative = inhibition, hits mostly inhibitors. 0.63% of 310,000 active; calls by dose curve; tested in A549 cells; note: nearly all actives have a fitted effect of over 35% in size
# An asterisk follows results filed as active; i = inactive; ? = inconclusive; · = no result given; + = active, no number; ! = not active in a repeat. Unless noted, calls come from the whole dose curve; as a rule, active = well fitted curve in the direction sought with a large enough effect; inconclusive = small, poorly fitted or top-dose-only effect, or another doubt; inactive = no such curve, though single readings can be large; an effect the other way counts as inactive or inconclusive. Unless noted, % is set by controls: 0 for no effect and ±100 for the full control effect; potency is the fitted concentration of half-maximal effect.
SMILES,AmpC detergent,AmpC no deterg,VACV Venus inh,VACV mCherry inh
COc1cccc(/C=N/Nc2cc(-n3nc(C)cc3-c3ccccc3)ncn2)c1O,-0.9%,19.3%,?,12.6µM*
Cc1ccc(S(=O)(=O)c2cc3ccccc3oc2=Nc2ccc3c(c2)OCO3)cc1,4.6%,-13.1%,3.8%,-0.7%
Cc1c(/C=N/NC(=O)CNc2ccccc2)c2ccccn2c1C(=O)c1ccc(Cl)cc1,0.2%,2.51µM*,-26.2%,-14.7%
CC(=O)N[C@@H](C)C(=O)NCC1Cc2cccc(-c3ccccc3C(F)(F)F)c2O1 (stereo partly drawn),·,·,-1.6%,-8.3%
CCC1(C2CCN(C(=O)c3csc(C(C)=O)c3)CC2)NC(=O)N(CCc2scnc2C)C1=O (stereo not drawn),·,·,3.3%,-4.2%
COC(=O)CN1C(=O)c2cccc3cccc1c23,-7.2%,-9.1%,-17.1%,i
COc1ccc(OC)c(N2C(=O)/C(=C/c3ccco3)C(=O)NC2=S)c1,50.1µM*,17.8µM*,9.3%,1.6%
CN(C)c1ccc(CCc2ccnc3ccccc23)cc1,·,·,-17.3%,9.8%
CCCCNc1c(-c2ccc(OC)c(SC(C)CC)c2)nc2cc(C)ccn12 (stereo not drawn),·,77.6%,?,25.1µM*
Cc1ccc(C(C)C)cc1NC(=O)Nc1ccc([N+](=O)[O-])cc1,-8.0%,-54.4%,10µM*,?
CO[C@@]1(NC(=O)C2SC(=C(C(N)=O)C(=O)O)S2)C(=O)N2C(C(=O)O)=C(CSc3nnnn3C)CS[C@@H]21 (stereo partly drawn),17.8µM*,7.08µM*,-11.2%,i
NS(=O)(=O)c1ccc(N=Nc2c(O)c(C(=O)O)cc3ccccc23)cc1,-10.4%,22.4µM*,?,-7.6%
Cc1nc(N/N=C/c2ccc(O)cc2O)cc(N2CCOCC2)n1,-1.3%,-32.8%,?,1.12µM*
CCOc1cc(/C=N/NC(=O)c2ccc(-c3csc(Nc4ccc(C)cc4)n3)cc2)ccc1OCC(=O)O,-2.0%,1.41µM*,-22.9%,?
CC(C)n1cc(CN2CCCC(C(=O)Nc3cccc(-c4cc5ccccc5[nH]4)c3)C2)cn1 (stereo not drawn),-7.4%,136.4%,?,11.2µM*
COC(=O)N1C(=O)[C@](Cc2ccccc2)(c2ccccc2)N1C(=O)OC,0.5%,-28.9%,10µM*,12.6µM*
COc1cccc(-c2ccc(O)c(CNCc3cccc4ccccc34)c2)n1,·,·,-11.9%,i
O=C(N/N=C/C(Br)=C/c1ccccc1)c1cc(-c2ccco2)[nH]n1,1.7%,20µM*,-24.7%,?
CCN(CC)CCCOc1cc2nc(N3CCCN(C)CC3)nc(NC3CCN(C)CC3)c2cc1OC,·,·,10µM*,7.08µM*
COc1ccccc1Nc1c2ccccc2nc2ccccc12,4.3%,-5.5%,?,11.2µM*
O=C(Nc1nc2c(F)cccc2s1)c1ccc([N+](=O)[O-])o1,-17.1%,-7.6%,?,?
COc1ccccc1NS(=O)(=O)c1ccc2c(c1)OCCO2,-2.0%,-12.7%,-15.2%,-17.9%
COc1cc(NC(=O)c2ccccc2Cl)ccc1NC(=O)c1ccco1,0.5%,-25.5%,?,14.1µM*
CCCCc1ccc(NC(=O)CSc2nc(=O)n(CCN(C)C)c3c2CCC3)cc1,-12.8%,18.5%,14.1µM*,28.2µM*
CCC(=O)NC(C)C(c1cccs1)N1CCN(Cc2ccccc2)CC1 (stereo not drawn),?,44.7µM*,4.5%,i
SMILES,AmpC detergent,AmpC no deterg,VACV Venus inh,VACV mCherry inh
C=CCOc1ccc(CN(C)CC(=O)N(CC(C)C)c2c(N)n(CC(C)C)c(=O)[nH]c2=O)cc1,-1.6%,6.31µM*,-12.1%,i
Cc1ccc(NCC(=O)c2ccccc2)cc1Cl,-4.3%,0.316µM*,·,·
CCN(Cc1ccc2c(c1)OCO2)C(=O)/C=C/c1cccc(Br)c1,-9.9%,-14.6%,10.0%,-4.9%
CN(Cc1cnc2nc(N)nc(N)c2n1)c1ccc(C(=O)NC(CCC(=O)O)C(=O)O)cc1C(F)(F)F (stereo not drawn),·,·,1.12µM*,0.316µM*
Cc1coc2c1C(=O)C(=O)c1c-2ccc2c(C)cccc12,-0.7%,-59.3%,7.08µM*,?
COc1ccccc1-c1ccnc(-n2ncc(C(=O)N(C)CCc3ccccn3)c2C)n1,·,·,2.1%,-17.1%
CCC(C)NCCOCCOc1ccc(Cl)c(C)c1C (stereo not drawn),-10.8%,33.4%,?,-13.4%
CCC1CN(CCNC(=O)C(C)(C)O)Cc2cc(OC)ccc2O1 (stereo not drawn),·,·,0.4%,-12.9%
COC(=O)[C@@H]1CCCN1Cc1ccc2c(c1)CN(Cc1ccc(OC)c(C)c1)CCO2,·,·,8.8%,-7.3%
COc1ccc(N2C(=O)/C(=C/c3ccc(C)o3)C(=O)NC2=S)cc1,-4.8%,-19.4%,·,·
CCN(CC)c1ccc(NC(=O)CSc2nc3ccccc3c(=O)[nH]2)cc1,?,20µM*,1.8%,·
CCCCCCCCCCCCCCCC[n+]1ccc(CC(O)c2c(C)[nH]c3ccccc23)c2ccccc21 (stereo not drawn),·,·,i,i
Cc1ccc(C2CC(c3ccccc3)=NN2c2ccc(S(N)(=O)=O)cc2)cc1 (stereo not drawn),·,·,-10.6%,-3.3%
NCCCN(Cc1ccccc1)c1ccc(Br)cn1,·,·,-6.4%,i
CC1CCN(C2=C(NS(=O)(=O)c3ccccc3)C(=O)c3ccccc3C2=O)CC1,-2.8%,0.2%,-13.5%,?
Cc1cccc(S(=O)(=O)N(C)C[C@@H]2OCc3cnnn3CCCC(=O)N([C@@H](C)CO)C[C@@H]2C)c1,·,·,-8.1%,1.4%
COC1CC2C=C(C)C=CC=CC(=O)NC(c3ccccc3)CC=CCCC(O)CC(=O)C2=C1O (stereo not drawn),·,·,2.82µM*,7.08µM*
COc1cc(OC)c(NC(=O)c2ccccc2F)cc1Cl,-1.3%,-21.0%,·,·
Cc1ccc(NC(=O)C(OC(=O)c2ccc(F)cc2)c2ccccc2)cc1Cl (stereo not drawn),-0.7%,-19.9%,-16.5%,-14.8%
CCN1C(=O)CC(CC(=O)N2CCCCC2c2nccs2)(c2ccccc2C)C1=O (stereo not drawn),·,·,2.5%,-9.1%
CCn1c(-c2ccccc2F)nc2cc(NC(C)=O)cc(C(=O)N3CCCCC3c3nccn3C)c21 (stereo not drawn),·,·,20.1%,19.0%
O=C1C(F)=CC(COC(c2ccccc2)(c2ccccc2)c2ccccc2)OC1n1cc(F)c(=O)[nH]c1=O (stereo not drawn),·,·,?,10µM*
CC(=O)O[C@@H]1C[C@H]2C(C)(C)C(=O)C=C[C@]2(C)[C@H]2CC[C@@]3(C)[C@H](c4ccoc4)OC(=O)[C@H]4O[C@]43[C@@]21C,-9.5%,102.7%,?,7.94µM*
O=C(CS(=O)(=O)c1c[nH]c2ccccc12)NC1CCCCC1,-12.2%,0.501µM*,-7.3%,i
Cc1cc2nc(N3CCCN(Cc4cccn4-c4ncccn4)CC3)nc(C)c2cc1C,·,·,11.9%,-18.2%
NC(=S)N/N=C1\CC(n2nnn(-c3cccc(Cl)c3)c2=S)C2COC1O2 (stereo not drawn),6.5%,-37.9%,?,11.2µM*
O=C(CSc1cn(CCNC(=O)c2cccs2)c2ccccc12)NC1CCCC1,?,28.2µM*,-9.7%,i
CCc1nc(CN2CCOc3ccc(C(O)C4CCCCC4)cc3C2)c(C)[nH]1 (stereo not drawn),·,·,-23.6%,-25.1%

# Screening data: PubChem, National Center for Advancing Translational Sciences (NCATS)
